# Source: PubChem BioAssay (NCI)
# The panel holds about 83,000 compounds, 20% with a hit somewhere; the sample as a whole holds those more often.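 Step 1: grow cells in 96-well plates. Step 2: add test compound at a single concentration. Step 3: incubate 48 h. Step 4: record percent growth.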 Values without a mark were called inactive. Activity calls are given as the source filed them. The calls were made as follows: active = growth percent below 10; inactive = the rest.
# Key:
# Assay in all cases: NCI-60 one-dose screen, 48 h (100 = growth as untreated, 0 = no growth, -100 = all killed)
# Details in all cases: 10 µM unless noted
# HCT-15 colon = test system: HCT-15 colon
# HT29 colon = test system: HT29 colon
# SNB-75 CNS = test system: SNB-75 CNS
# SNB-19 CNS = test system: SNB-19 CNS
# PC-3 prostate = test system: PC-3 prostate
# SK-MEL-5 melanoma = test system: SK-MEL-5 melanoma
# UACC-62 melanoma = test system: UACC-62 melanoma
# LOX IMVI melanoma = test system: LOX IMVI melanoma
# SK-MEL-28 melanoma = test system: SK-MEL-28 melanoma
# SK-MEL-2 melanoma = test system: SK-MEL-2 melanoma
# SN12C renal = test system: SN12C renal
# UO-31 renal = test system: UO-31 renal
# TK-10 renal = test system: TK-10 renal
# ACHN renal = test system: ACHN renal
# CAKI-1 renal = test system: CAKI-1 renal
# A498 renal = test system: A498 renal
# MOLT-4 leukemia = test system: MOLT-4 leukemia
# EKVX NSCLC = test system: EKVX NSCLC
# CCRF-CEM leukemia = test system: CCRF-CEM leukemia
# U251 CNS = test system: U251 CNS
Structure (SMILES),growth (HCT-15 colon),growth (HT29 colon),growth (SNB-75 CNS),growth (SNB-19 CNS),growth (PC-3 prostate),growth (SK-MEL-5 melanoma),growth (UACC-62 melanoma),growth (LOX IMVI melanoma),growth (SK-MEL-28 melanoma),growth (SK-MEL-2 melanoma),growth (SN12C renal),growth (UO-31 renal),growth (TK-10 renal),growth (ACHN renal),growth (CAKI-1 renal),growth (A498 renal),growth (MOLT-4 leukemia),growth (EKVX NSCLC),growth (CCRF-CEM leukemia),growth (U251 CNS)
Cc1cc(Nc2c3ccccc3nc3ccccc23)ccc1NS(C)(=O)=O,19.8%,18.2%,51.3%,58%,33.2%,43.4%,57%,28.3%,57.2%,40.7%,39.6%,22.7%,56%,9.04% (active),29%,24.2%,2.33% (active),,,
CC(C)c1cccc(C#N)c1,113%,104%,83.7%,99%,85.5%,92.3%,102%,95.3%,105%,120%,97.3%,98.7%,121%,115%,98.9%,92.3%,101%,94%,90%,
O=P(O)(O)C(O)(Cc1cccnc1)P(=O)(O)O,90.3%,,88%,107%,95.9%,103%,99.2%,86.1%,103%,111%,94%,84.6%,144%,100%,94.2%,119%,,103%,79.1%,81.6%
COc1ccc(C2=NNC(c3ccc(Oc4nc5c(c(=O)n(C)c(=O)n5C)n4C)c(OC)c3)C2)cc1 (configuration not stated),93.8%,95.5%,78.7%,87.6%,101%,85.3%,81.2%,91.4%,97.1%,99.4%,85.2%,81.2%,107%,93.7%,102%,91.9%,76%,97.7%,82.8%,
COC(=O)[C@H](Cc1cn(C)cn1)NC(=O)[C@H](CC(C)C)NC(=O)Nc1cc(C(F)(F)F)cc(C(F)(F)F)c1,-96.6% [100 µM] (active),-89.6% [100 µM] (active),-100% [100 µM] (active),-97.9% [100 µM] (active),-95.1% [100 µM] (active),-95.4% [100 µM] (active),-99.3% [100 µM] (active),-86.6% [100 µM] (active),-100% [100 µM] (active),-95.4% [100 µM] (active),-92.8% [100 µM] (active),-96.7% [100 µM] (active),-98.5% [100 µM] (active),-100% [100 µM] (active),-99.2% [100 µM] (active),-93.8% [100 µM] (active),-57.2% [100 µM] (active),,,
CCOC(=O)C1OC2(CCCC2)OC1C(=O)OCC (configuration not stated),106%,99.2%,104%,99.3%,97.6%,101%,96.7%,102%,122%,,101%,83%,102%,109%,102%,107%,92.2%,108%,86.3%,
O=C(Nc1ccncc1)C(=O)c1cn(S(=O)(=O)c2cccc(Cl)c2F)c2ccccc12,50%,,80.7%,82.7%,75.8%,57.5%,57%,51.3%,95.1%,60.6%,82.9%,56.9%,112%,101%,68.3%,72%,60.2%,59.2%,66.4%,73.6%
O=c1nc(-c2ccccc2)c2cc(-c3ccc(N4CCOCC4)cc3)ccc2[nH]1,74%,,106%,87.4%,70.9%,83.6%,74.3%,74.5%,91.8%,81.6%,79.4%,66%,68.1%,71.6%,74.8%,88.6%,71.2%,89.8%,77.4%,69.9%
CC(=O)O[C@@H]1CC2C(C)(C)CCCC2(C)C2=C1C(=O)C(C(C)C)=CC2=O (some centres not stated),-8% (active),,-11.8% (active),20.9%,12%,-93.3% (active),-64.4% (active),10.6%,-16.8% (active),-47.9% (active),7.47% (active),-94.1% (active),,-70.2% (active),-3.95% (active),-63.3% (active),9.69% (active),10.8%,14%,3.62% (active)
CCN(CC)CCCCCCCCNc1c2ccc(Cl)cc2nc2ccc(OC)cc12,-39% (active),,-85.6% (active),-30.9% (active),-56.4% (active),-97.7% (active),-82.1% (active),-78.2% (active),-85.8% (active),,-19.7% (active),-56.2% (active),,-58% (active),-1.58% (active),-92.5% (active),-45.8% (active),-12.2% (active),-26.5% (active),
CCN(CC)C(=O)O/N=C(/C)c1ccccc1,110%,,83%,99.6%,98.6%,94.2%,99.1%,91.1%,97.9%,102%,100%,101%,87.2%,112%,115%,103%,109%,112%,100%,89.7%
O=c1c2cc(Cl)ccc2oc2ccc(OCCCCCN3CCCCC3)cc12,-14.7% (active),,102%,77.5%,69.1%,-26.2% (active),-52.7% (active),-6.06% (active),12%,64.8%,65.1%,60.7%,69.2%,94.8%,70.8%,75.6%,25.2%,70.3%,39.8%,46%
Clc1nnc2c3ccccc3ccn12,99.9%,,82.2%,110%,93%,97.7%,102%,109%,119%,108%,109%,98.8%,106%,105%,93%,106%,104%,105%,92.6%,102%
O=C(Nc1cccc(-n2ccc3c(NC(=O)c4ccccc4)nccc32)c1)c1ccc(Cl)c(Cl)c1,-62% (active),,2.32% (active),-40.3% (active),-60.5% (active),-100% (active),-61.3% (active),-84.4% (active),-60.4% (active),,-83.8% (active),-78.1% (active),,-75.9% (active),-71.7% (active),-2.71% (active),,-33.3% (active),-41.6% (active),
CS(=O)(=O)c1ccc(C(=O)Nc2ccc(Cl)c(-c3ccccn3)c2)c(Cl)c1,22.7%,,14%,51.1%,7.55% (active),10.9%,19.7%,16%,23.2%,-6.37% (active),28.2%,24.6%,11.9%,27.9%,-17.6% (active),6.2% (active),11.5%,23.5%,,15.5%
CCn1c(=O)c(C(=O)NCCCO)c(O)c2ccccc21,103%,,96.8%,102%,101%,94.2%,94.4%,98.5%,118%,112%,104%,86.9%,,102%,116%,109%,100%,65.6%,103%,
